From PubChem
S1P2 agonist: S1P2 (human) receptor agonism; O95136; 0.46% of 97,000 active; activation, % at 4.5 µM; S1P2-expressing cell line, agonist reporter read-out; in the data active = activation above about 16%;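 also: 0% = vehicle low control and 100% = maximal reference agonist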
GALR2 antag: blocks the human galanin receptor 2 | GALR2-expressing cells, antagonist mode | inhibition, % at 4 µM | 0.39% of 140,000 active | AID 828; in the data active = inhibition above about 27%;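 also: cells stimulated with galanin 1-16 at roughly its EC80; 0% = agonist challenge control and 100% = basal control without agonist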
Target sequence (O43603 whole entry, looked up): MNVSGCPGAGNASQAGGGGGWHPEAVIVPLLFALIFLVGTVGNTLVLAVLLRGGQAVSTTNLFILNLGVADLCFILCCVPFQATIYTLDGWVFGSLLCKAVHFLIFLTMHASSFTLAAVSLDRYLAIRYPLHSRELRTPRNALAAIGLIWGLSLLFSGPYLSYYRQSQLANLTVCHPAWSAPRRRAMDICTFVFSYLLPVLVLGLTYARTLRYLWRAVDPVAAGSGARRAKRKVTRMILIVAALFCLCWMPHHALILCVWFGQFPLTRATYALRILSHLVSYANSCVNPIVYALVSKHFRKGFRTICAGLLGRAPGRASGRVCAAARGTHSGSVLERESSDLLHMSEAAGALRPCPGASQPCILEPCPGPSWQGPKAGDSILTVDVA
PostGolgi ctrl: yeast control strain growth, post-Golgi counter-screen; efflux-deficient yeast background strain, growth absorbance A615, 16 h; inhibition, % at 10 µM; 5% of 98,000 active; AID 738
PostGolgi yeast: growth inhibition of a yeast mutant, post-Golgi transport screen | post-Golgi transport phenotypic cell assay | inhibition, % at 10 µM | 0.9% of 98,000 active | AID 739;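 also: yeast cells grown in 1536-well plates; yeast grown about 18 h at 30C before absorbance read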
S1P2 blocker: blocks the human S1P2 receptor | cell-based S1P2 antagonist assay, inhibition at 5 uM | inhibition, % at 5 µM | 0.21% of 97,000 active | O95136; in the data active = inhibition above about 45%;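 also: CRE beta-lactamase reporter cells expressing human S1P2 stimulated with S1P; 0% = agonist at EC80 alone and 100% = agonist plus reference antagonist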
GALR2 ag: GALR2 (human) receptor agonism; GALR2-expressing cells, agonist activation read-out; 0.48% of 140,000 active; O43603; activation, % (no concentration beside the values); AID 803; in the data active = activation above about 5%, passing the limit was not always enough;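 also: 0% = vehicle buffer wells and 100% = reference agonist at full effect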
* marks the source's active call; other numbers are inactive results. This excerpt belongs to a sample that is enriched for hits. Rule as the data show it, unless noted: active = inhibition above about 30%; inactive = the rest.

Results for Cc1ccc(C(=O)Nc2ccccc2C(=O)NCc2ccco2)cc1S(=O)(=O)N1CCCCC1 ?
S1P2 agonist: -3; GALR2 antag: -12; PostGolgi ctrl: 97*; PostGolgi yeast: 2; S1P2 blocker: 10; GALR2 ag: 0

What do the screens show for `COc1ccc2c(c1)c1ncn(Cc3ccco3)c(=O)c1n2C`?
S1P2 agonist: 19*; GALR2 antag: -9; PostGolgi ctrl: 8; PostGolgi yeast: 1; S1P2 blocker: -60; GALR2 ag: 1

How did CC(C)CNC(=S)N(Cc1ccco1)Cc1cc2cc3c(cc2[nH]c1=O)OCCO3 do in these assays?
GALR2 antag: -5; GALR2 ag: 0

What do the screens show for `CCCCN(CCCC)C(=O)CSc1nnc(-c2cc(OC)c(OC)c(OC)c2)o1`?
GALR2 antag: 0; PostGolgi ctrl: 8; PostGolgi yeast: -7; GALR2 ag: -1

How did O=C(CSc1nc(C2CC2)nc2ccccc12)NCc1ccc2c(c1)OCO2 do in these assays?
S1P2 agonist: -4; GALR2 antag: 4; PostGolgi ctrl: 0; PostGolgi yeast: 4; S1P2 blocker: 1; GALR2 ag: 0

What do the screens show for `N#C/C(=C\c1ccc[nH]1)Sc1nc2ccccc2s1`?
GALR2 antag: 3; PostGolgi ctrl: 16; PostGolgi yeast: 11; GALR2 ag: -2

What do the screens show for `Cc1nnc(SCC(=O)Nc2nsc(-c3ccc(C(C)(C)C)cc3)n2)s1`?
S1P2 agonist: -3; GALR2 antag: -1; PostGolgi ctrl: 62*; PostGolgi yeast: -1; S1P2 blocker: 0; GALR2 ag: -4

Results for CC(=O)Nc1cc(C(C)(C)C)c(O)c(C(C)(C)C)c1 ?
S1P2 agonist: 0; GALR2 antag: 5; PostGolgi ctrl: 33*; PostGolgi yeast: -8; S1P2 blocker: -2; GALR2 ag: 0

Results for O=[N+]([O-])c1ccc(Oc2ccc(F)cc2)c2ccncc12 ?
S1P2 agonist: -3; GALR2 antag: 1; PostGolgi ctrl: 30; PostGolgi yeast: 16; S1P2 blocker: -2; GALR2 ag: -1

What do the screens show for `Cc1cc(-n2ccc(=O)[nH]c2=O)nc(-c2ccccc2)n1`?
S1P2 agonist: 1; GALR2 antag: 3; PostGolgi ctrl: 31*; PostGolgi yeast: 1; S1P2 blocker: -9; GALR2 ag: -1

What do the screens show for `Cn1cccc1/C=N/n1c(-c2ccc(Cl)cc2Cl)n[nH]c1=S`?
S1P2 agonist: 1; GALR2 antag: -5; PostGolgi ctrl: 43*; PostGolgi yeast: 4; S1P2 blocker: 7; GALR2 ag: 0

How did Nn1c(SCC(=O)Nc2ccc(F)cc2)nnc1C1CCCCC1 do in these assays?
S1P2 agonist: 0; GALR2 antag: -6; PostGolgi ctrl: 0; PostGolgi yeast: -2; S1P2 blocker: -7; GALR2 ag: 0

What do the screens show for `COc1ccc(OCC(=O)Nc2ccccc2OC)cc1`?
GALR2 antag: 2; PostGolgi ctrl: 0; PostGolgi yeast: 4; GALR2 ag: -1

How did CCN(CC)S(=O)(=O)c1cccc(-c2nnc(SCC#N)n2Cc2ccccc2)c1 do in these assays?
GALR2 antag: 2; PostGolgi ctrl: 33*; PostGolgi yeast: -4; GALR2 ag: 0

What do the screens show for `O=C(Cc1cccc(C(F)(F)F)c1)NCc1ccc(Cl)cc1Cl`?
GALR2 antag: -9; GALR2 ag: -1

How did CN(C1CCCCC1)S(=O)(=O)c1cccc(C(=O)OCC(=O)NC2CCCc3ccccc32)c1 (configuration not stated) do in these assays?
GALR2 antag: 10; GALR2 ag: -1

How did FC(F)(F)c1cc(-c2ccco2)nc(NCc2cccnc2)n1 do in these assays?
S1P2 agonist: -2; GALR2 antag: 4; PostGolgi ctrl: 3; PostGolgi yeast: 3; S1P2 blocker: -8; GALR2 ag: -3

How did CCOCCCn1c(=NC(=O)c2cccnc2)c(C(=O)OCC)cc2c(=O)n3ccccc3nc21 do in these assays?
S1P2 agonist: 10; GALR2 antag: -10; PostGolgi ctrl: 6; PostGolgi yeast: 26; S1P2 blocker: -28; GALR2 ag: 6.0*

Results for COc1cccc2[nH]c3c(Cl)ncnc3c12 ?
GALR2 antag: 7; GALR2 ag: 0

Results for COc1cccc(C2NC(CCSC)(C(=O)O)C3C(=O)N(C(C)C)C(=O)C23)c1O (configuration not stated) ?
S1P2 agonist: -3; GALR2 antag: 2; PostGolgi ctrl: 40*; PostGolgi yeast: -9; S1P2 blocker: 20; GALR2 ag: 0
